Assay results published in PubChem BioAssay (Tox21).
Results filed as inconclusive are left out. Where a call stands in place of a potency, no number is given. The source made the active and inactive calls. Unless noted, the call rests on the fitted dose curve; in most records, active means well fitted curve in the direction sought with a large enough effect in the repeat runs; inconclusive means weak or mixed curves; inactive means no such curve, though single readings can be large; an effect the other way counts as inactive or inconclusive. Non-standard residues stand in square brackets, D forms with d. Residues, ends and D or L forms follow the SMILES beside them. pGlu = O=C1CC[C@@H](C(=O)O)N1; Thz = O=C(O)[C@@H]1CSCN1

How the values were obtained:
[1] = qHTS assay for small molecule agonists of the p53 signaling pathway (AID 651631; calls by dose curve; further: nearly all actives have a fitted effect of over 15% in size; further: potency means the concentration at half of the fitted maximal effect)
Procedure, shortened: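 HCT-116 p53RE-bla reporter line, 16 h compound treatment at 37 °C, then fluorescence after 2 h with B/G FRET substrate.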

[2] = qHTS assay for small molecules that induce genotoxicity in human embryonic kidney cells expressing luciferase-tagged ATAD5 (AID 651632); further: nearly all actives have a fitted effect of over 15% in size
Procedure, shortened: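 Increased luciferase signal from ATAD5-tagged reporter cells indicates DNA-damage-driven ATAD5 induction. HEK293T cells are treated for 16 hr at 37C before detection with Amplite.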

[3] = qHTS assay for small molecule agonists of the p53 signaling pathway - cell viability (AID 651633; calls by dose curve;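 further: p53RE-bla HCT reporter cells with a stable beta-lactamase p53 reporter; series mostly up to about 83 µM; nearly all actives have a fitted effect of over 30% in size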)
Procedure, shortened: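 Viability counter-read: CellTiter-Glo luminescence (30 min, room temperature) in the same p53RE-bla plates. These plates had been exposed to compounds for 16 h at 37 C.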

[4] = qHTS assay for small molecules that induce genotoxicity in human embryonic kidney cells expressing luciferase-tagged ATAD5 - cell viability (AID 651634; calls by dose curve; further: nearly all actives have a fitted effect of over 25% in size)
Procedure, shortened: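 Cytotoxicity counterscreen in HEK293T cells bearing an ATAD5-luciferase reporter: live-cell protease activity measured by CellTiter-Fluor fluorescence after 15.5 hr compound exposure.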

[5] = qHTS assay for small molecule disruptors of the mitochondrial membrane potential - cell viability (AID 720634; calls by dose curve;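 further: human HepG2 liver cancer cells; series mostly up to about 83 µM; nearly all actives have a fitted effect of over 20% in size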)
Procedure, shortened: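 After overnight attachment at 37 C, HepG2 cells received compound or DMSO vehicle for 1 hr. Viability is then taken from ATP-driven luminescence following a 30 min room-temperature CellTiter-Glo step.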

[6] = qHTS assay to test for compound auto fluorescence at 590 nm (red) in HepG2 cells (AID 720674)
Procedure, shortened: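 We screened compounds on adherent HepG2 cells, incubating them for an hour at 37 C in 5% CO2 before reading emission at 590 nm under 540 nm excitation; values reflect equivalence to Rose Bengal sodium fluorescence.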

[7] = qHTS assay to test for compound auto fluorescence at 535 nm (green) in HepG2 cells (AID 720675)
[8] = qHTS assay to test for compound auto fluorescence at 460 nm (blue) in HEK293 cells (AID 720678)
Procedure, shortened: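 Intrinsic compound fluorescence is recorded in live HEK293 cultures after overnight incubation at 37C, 5% CO2, using excitation 405 nm and emission 460 nm. Values are referenced to triamterene.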

[9] = qHTS assay to test for compound auto fluorescence at 590 nm (red) in HEK293 cells (AID 720679)
Procedure, shortened: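 Red autofluorescence, HEK293 cells: 2,000 cells/well; attach 4-5 hr 37C; add 23 nL cpd or DMSO; incubate o/n 37C 5% CO2; read Ex540/Em590; Rose Bengal sodium reference.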

[10] = qHTS assay for small molecule disruptors of the mitochondrial membrane potential (AID 720635); further: potency means the concentration at half of the fitted maximal effect
Procedure, shortened: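 Mitochondrial membrane potential tracked with Mito-MPS dye, red aggregates (ex 540/em 590 nm) against green monomers (ex 490/em 535 nm). Compound treatment 1 hr at 37C, dye 30 min in HepG2.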

Structure (SMILES)	Potency [1]	Potency [2]	Potency [3]	Potency [4]	Potency [5]	Potency [6]	Potency [7]	Potency [8]	Potency [9]	Potency [10]
CC(C)(C)NC[C@H](O)COc1ccccc1C1CCCC1	inactive	inactive	inactive	inactive	inactive	inactive	inactive	inactive	inactive	–
CCCc1ccc(C(=O)O)cc1	inactive	inactive	inactive	inactive	inactive	inactive	inactive	inactive	inactive	–
C[C@@H](O)[C@H]1C(=O)N2C(C(=O)[O-])=C(SC3Cn4cnc[n+]4C3)[C@H](C)[C@H]12 (some centres undefined)	inactive	inactive	inactive	inactive	inactive	inactive	inactive	inactive	inactive	–
CCCCCCCCCCCCCCCC(=O)O[C@@H]1[C@@H](O)[C@@H](O)[C@@H]([C@H](NC(=O)[C@@H]2C[C@@H](CCC)CN2C)[C@H](C)Cl)O[C@@H]1SC	inactive	inactive	inactive	inactive	inactive	inactive	inactive	inactive	inactive	–
O=C(O)c1nc(=O)[nH]c(=O)[nH]1	inactive	inactive	inactive	inactive	inactive	inactive	inactive	inactive	inactive	–
NC(=O)OCC(O)COc1ccc(Cl)cc1 (centres undefined)	inactive	inactive	inactive	inactive	inactive	inactive	inactive	inactive	inactive	–
CO/N=C(\C(=O)N[C@@H]1C(=O)N2C(C(=O)OCOC(=O)C(C)(C)C)=C(/C=C\c3scnc3C)CS[C@H]12)c1csc(N)n1	inactive	inactive	inactive	inactive	inactive	inactive	inactive	inactive	inactive	–
CC1(O)CCC(C(C)(C)O)CC1 (centres undefined)	inactive	inactive	inactive	inactive	inactive	inactive	inactive	inactive	inactive	–
CO[C@@]1(NC(=O)C2SC(=C(C(N)=O)C(=O)O)S2)C(=O)N2C(C(=O)O)=C(CSc3nnnn3C)CS[C@@H]21 (some centres undefined)	inactive	inactive	inactive	inactive	inactive	inactive	inactive	inactive	inactive	–
O=C(Cc1cccs1)N[C@@H]1C(=O)N2C(C(=O)[O-])=C(C[n+]3ccccc3)CS[C@H]12	inactive	inactive	inactive	inactive	inactive	inactive	inactive	inactive	inactive	–
CS(=O)(=O)Nc1cc2occ(NC=O)c(=O)c2cc1Oc1ccccc1	inactive	inactive	inactive	inactive	inactive	inactive	inactive	inactive	inactive	–
Cc1ncc(C[n+]2csc(CCOP(=O)(O)OP(=O)(O)O)c2C)c(N)n1	inactive	inactive	inactive	inactive	inactive	inactive	inactive	inactive	inactive	–
CO[C@@H]1[C@@H](O[C@@H]2O[C@H](C)[C@@H](O[C@H]3C[C@@](C)(O)[C@@H](O)[C@H](C)O3)[C@H](N(C)C)[C@H]2O)[C@@H](CC=O)C[C@@H](C)[C@@H](O[C@@H]2CC[C@H](N(C)C)[C@@H](C)O2)/C=C/C=C/C[C@@H](C)OC(=O)C[C@H]1O	inactive	inactive	inactive	inactive	inactive	inactive	inactive	inactive	inactive	–
CC(C)c1nc(N(C)S(C)(=O)=O)nc(-c2ccc(F)cc2)c1/C=C/C(O)CC(O)CC(=O)O (centres undefined)	inactive	inactive	inactive	inactive	inactive	inactive	inactive	inactive	inactive	–
C=CCOc1ccc(CC(=O)O)cc1Cl	inactive	inactive	inactive	inactive	inactive	inactive	inactive	inactive	inactive	–
Cc1cccc(C)c1N(CCCc1cccnc1)C(=O)C(C)N (centres undefined)	inactive	inactive	inactive	inactive	inactive	inactive	inactive	inactive	inactive	–
CC(=O)O[C@H]1C[C@@]2(C)[C@@H](C[C@@H](O)[C@H]3[C@@]4(C)CC[C@@H](O)[C@@H](C)[C@@H]4CC[C@@]32C)/C1=C(\CCC=C(C)C)C(=O)O	inactive	inactive	inactive	inactive	inactive	inactive	inactive	inactive	inactive	–
C#CCOc1ccc2c(C)cc(=O)oc2c1	inactive	inactive	inactive	inactive	inactive	inactive	inactive	inactive	inactive	–
NCc1ccccc1CC(=O)N[C@@H]1C(=O)N2C(C(=O)O)=C(CSc3nnnn3CC(=O)O)CS[C@H]12	inactive	inactive	inactive	inactive	inactive	inactive	inactive	inactive	inactive	–
CC(C(=O)O)c1ccc(C2CCCCC2)c2ccccc12 (centres undefined)	inactive	inactive	inactive	inactive	inactive	inactive	inactive	inactive	inactive	–

Structure (SMILES)	Potency [1]	Potency [2]	Potency [3]	Potency [4]	Potency [5]	Potency [6]	Potency [7]	Potency [8]	Potency [9]	Potency [10]
CO[C@H]1C[C@H](O[C@H]2[C@H](C)[C@@H](O[C@@H]3O[C@H](C)C[C@H](N(C)C)[C@H]3OC(C)=O)[C@@H](C)C[C@]3(CO3)C(=O)[C@H](C)[C@@H](OC(C)=O)[C@@H](C)[C@@H](C)OC(=O)[C@@H]2C)O[C@@H](C)[C@@H]1OC(C)=O	inactive	inactive	inactive	inactive	inactive	inactive	inactive	inactive	inactive	–
CCC(C)[C@@H](N)C(=O)O (some centres undefined)	inactive	inactive	inactive	inactive	inactive	inactive	inactive	inactive	inactive	–
O=S(=O)(O)CCCS(=O)(=O)O	inactive	inactive	inactive	inactive	inactive	inactive	inactive	inactive	inactive	–
COc1ccc(-c2noc(CC(=O)O)c2-c2ccc(OC)cc2)cc1	inactive	inactive	inactive	inactive	inactive	inactive	inactive	inactive	inactive	–
CC(=O)[C@@]1(O)CC[C@H]2[C@@H]3C=C(Cl)C4=CC(=O)[C@@H]5C[C@@H]5[C@]4(C)[C@H]3CC[C@@]21C	inactive	inactive	inactive	inactive	inactive	inactive	inactive	inactive	inactive	–
CC1(C)S[C@@H]2[C@H](NC(=O)C(C(=O)O)c3ccsc3)C(=O)N2[C@H]1C(=O)O (some centres undefined)	inactive	inactive	inactive	inactive	inactive	inactive	inactive	inactive	inactive	–
O=S(=O)(O)Oc1ccc(C(c2ccc(OS(=O)(=O)O)cc2)c2ccccn2)cc1	inactive	inactive	inactive	inactive	inactive	inactive	inactive	inactive	inactive	–
CC(=O)Oc1cccc(C(=O)O)c1OC(C)=O	inactive	inactive	inactive	inactive	inactive	inactive	inactive	inactive	inactive	–
Cc1cccc(Nc2ncccc2C(=O)O)c1C	inactive	inactive	inactive	inactive	inactive	inactive	inactive	inactive	inactive	–
CN(C)C=Nc1c(I)cc(I)c(CCC(=O)O)c1I	inactive	inactive	inactive	inactive	inactive	inactive	inactive	inactive	inactive	–
CNCC(O)c1ccc(OC(=O)C(C)(C)C)c(OC(=O)C(C)(C)C)c1 (centres undefined)	inactive	inactive	inactive	inactive	inactive	inactive	inactive	inactive	inactive	–
NCCCC[C@H](N)C(=O)O	inactive	inactive	inactive	inactive	inactive	inactive	inactive	inactive	inactive	–
C/C=C(/CC[C@@H](C)[C@H]1CC[C@H]2C3=CC[C@H]4[C@H](C)[C@@H](O)CC[C@]4(C)[C@H]3CC[C@]12C)C(C)C	inactive	inactive	inactive	inactive	inactive	inactive	inactive	inactive	inactive	–
CN(CC(=O)N1CCOCC1)Cc1c(Cl)cccc1NC(=O)c1ccccc1	inactive	inactive	inactive	inactive	inactive	inactive	inactive	inactive	inactive	–
O=C1CC[C@@H](C(=O)N2CSC[C@H]2C(=O)O)N1 ([pGlu]-[Thz]-OH)	inactive	inactive	inactive	inactive	inactive	inactive	inactive	inactive	inactive	–
C[Se]CCC(N)C(=O)O (centres undefined)	inactive	inactive	inactive	inactive	inactive	inactive	inactive	inactive	inactive	–
CC[C@H]1OC(=O)[C@H](C)[C@@H](O[C@H]2C[C@@](C)(OC)[C@@H](O)[C@H](C)O2)[C@H](C)[C@@H](O[C@@H]2O[C@H](C)C[C@H](N(C)C)[C@H]2O)[C@](C)(O)C[C@@H](C)[C@@H]2N[C@@H](COCCOC)O[C@@H]([C@H]2C)[C@]1(C)O	inactive	inactive	inactive	inactive	–	inactive	inactive	inactive	inactive	–
CCCCCCCCCCCCCCCC(=O)OC[C@@H](COP(=O)([O-])OCC[N+](C)(C)C)OC(=O)CCCCCCCCCCCCCCC	inactive	inactive	–	inactive	inactive	inactive	inactive	inactive	inactive	inactive
CCNC(=O)[C@@H]1CCCN1C(=O)[C@H](CCCN=C(N)N)NC(=O)[C@H](CC(C)C)NC(=O)[C@@H](CC(C)C)NC(=O)[C@H](Cc1ccc(O)cc1)NC(=O)[C@H](CO)NC(=O)[C@H](Cc1c[nH]c2ccccc12)NC(=O)[C@H](Cc1cnc[nH]1)NC(=O)[C@@H]1CCC(=O)N1	inactive	inactive	–	inactive	inactive	inactive	inactive	inactive	inactive	inactive
O=[N+]([O-])c1ccc(Oc2ccc(N=C=S)cc2)cc1	13.3 µM (active)	inactive	inactive	inactive	–	inactive	inactive	inactive	inactive	5.96 µM (active)
